Source: publication PMC7862700, “An all-to-all approach to the identification of sequence-specific readers for epigenetic DNA modifications on cytosine”

Columns and labels:
Test in all cases: DAPPL (digital affinity profiling via proximity ligation, sequencing); 10 mM Tris-HCl pH 7.5, 50 mM NaCl, 1 mM DTT, 4% glycerol, room temperature, 30 min; GST-TFs on glutathione beads, 16-mer random dsDNA library, 0.1% formaldehyde crosslink after washing; high values mean tight binding
Settings in all cases: protein: recombinant; tags: N-terminal GST; dsDNA, one strand shown
FLI1 = biological target: T1, FLI1 (Homo sapiens, UniProt Q01543 1-452)
T1 sequence: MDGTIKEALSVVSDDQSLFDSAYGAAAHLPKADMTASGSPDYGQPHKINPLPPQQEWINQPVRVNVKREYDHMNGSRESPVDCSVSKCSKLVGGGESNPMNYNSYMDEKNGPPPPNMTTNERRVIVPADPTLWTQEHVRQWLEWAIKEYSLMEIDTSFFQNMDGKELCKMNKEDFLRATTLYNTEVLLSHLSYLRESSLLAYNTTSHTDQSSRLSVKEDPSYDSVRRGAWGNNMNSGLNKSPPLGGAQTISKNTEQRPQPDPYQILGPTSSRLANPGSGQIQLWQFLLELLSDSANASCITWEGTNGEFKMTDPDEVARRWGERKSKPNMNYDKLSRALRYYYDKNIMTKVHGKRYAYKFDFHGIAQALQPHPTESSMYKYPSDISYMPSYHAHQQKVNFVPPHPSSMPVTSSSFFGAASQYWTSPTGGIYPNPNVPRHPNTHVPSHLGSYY
Outline: (§1)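 Beads coated with glutathione captured GST-fused human transcription factors that had been expressed in yeast, and the factors were then given DNA barcodes and pooled with a tag-only sample. The pools were incubated with 200 nmole of a random double-stranded 16-mer DNA library in Tris/NaCl/DTT/glycerol buffer for 30 min at room temperature, washed, crosslinked with 0.1% formaldehyde and proximity-ligated with BsaI/T4 ligase at 37 °C for 1 h. PCR amplification and Illumina NextSeq500 sequencing came last. Binding signal is each hexamer's read frequency for a factor divided by its frequency for the tag-only sample.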

ELK1 = biological target: T2, ELK1 (Homo sapiens, UniProt P19419 1-428)
T2 sequence: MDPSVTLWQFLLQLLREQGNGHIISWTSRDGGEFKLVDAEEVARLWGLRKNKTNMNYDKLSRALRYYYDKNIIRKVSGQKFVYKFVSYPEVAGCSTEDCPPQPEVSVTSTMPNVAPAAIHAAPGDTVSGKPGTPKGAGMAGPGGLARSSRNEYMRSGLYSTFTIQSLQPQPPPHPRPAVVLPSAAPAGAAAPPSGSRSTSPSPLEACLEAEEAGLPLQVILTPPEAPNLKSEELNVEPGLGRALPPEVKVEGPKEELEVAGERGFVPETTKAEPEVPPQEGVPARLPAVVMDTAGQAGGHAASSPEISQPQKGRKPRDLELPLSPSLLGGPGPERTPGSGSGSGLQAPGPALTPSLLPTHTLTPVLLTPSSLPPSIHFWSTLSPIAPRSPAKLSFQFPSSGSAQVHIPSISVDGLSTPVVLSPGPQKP
Outline: as §1

GABPA = biological target: T3, GABPA (Homo sapiens, UniProt Q06546 1-454)
T3 sequence: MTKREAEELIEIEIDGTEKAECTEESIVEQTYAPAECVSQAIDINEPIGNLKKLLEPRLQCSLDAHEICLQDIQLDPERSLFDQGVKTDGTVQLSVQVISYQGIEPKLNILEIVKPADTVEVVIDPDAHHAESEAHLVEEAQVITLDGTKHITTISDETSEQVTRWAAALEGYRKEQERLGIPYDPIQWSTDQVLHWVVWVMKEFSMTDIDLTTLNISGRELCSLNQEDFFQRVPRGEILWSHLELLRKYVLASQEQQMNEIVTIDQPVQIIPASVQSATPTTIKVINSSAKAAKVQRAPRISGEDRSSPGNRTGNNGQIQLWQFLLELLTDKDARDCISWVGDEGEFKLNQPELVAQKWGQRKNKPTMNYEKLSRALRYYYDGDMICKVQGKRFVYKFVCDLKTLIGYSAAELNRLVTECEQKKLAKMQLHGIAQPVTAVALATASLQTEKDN
Outline: as §1

ERG = biological target: T4, ERG (Homo sapiens, UniProt P11308 1-479)
T4 sequence: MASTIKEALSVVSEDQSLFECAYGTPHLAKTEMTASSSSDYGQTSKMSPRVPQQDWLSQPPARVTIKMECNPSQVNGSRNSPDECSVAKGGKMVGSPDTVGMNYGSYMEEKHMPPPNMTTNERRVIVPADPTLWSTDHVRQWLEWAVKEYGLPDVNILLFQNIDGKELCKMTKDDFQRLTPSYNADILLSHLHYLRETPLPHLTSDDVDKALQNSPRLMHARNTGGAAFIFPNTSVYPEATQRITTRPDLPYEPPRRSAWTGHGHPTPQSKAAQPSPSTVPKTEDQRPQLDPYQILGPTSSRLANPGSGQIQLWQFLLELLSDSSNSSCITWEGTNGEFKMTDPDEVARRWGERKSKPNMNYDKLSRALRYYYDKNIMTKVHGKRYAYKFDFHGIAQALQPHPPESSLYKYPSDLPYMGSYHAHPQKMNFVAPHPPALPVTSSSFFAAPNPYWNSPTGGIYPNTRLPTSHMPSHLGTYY
Outline: as §1

ELF1 = ELF1 (Homo sapiens, UniProt P32519 1-619)
Chain of ELF1 (P32519 whole entry): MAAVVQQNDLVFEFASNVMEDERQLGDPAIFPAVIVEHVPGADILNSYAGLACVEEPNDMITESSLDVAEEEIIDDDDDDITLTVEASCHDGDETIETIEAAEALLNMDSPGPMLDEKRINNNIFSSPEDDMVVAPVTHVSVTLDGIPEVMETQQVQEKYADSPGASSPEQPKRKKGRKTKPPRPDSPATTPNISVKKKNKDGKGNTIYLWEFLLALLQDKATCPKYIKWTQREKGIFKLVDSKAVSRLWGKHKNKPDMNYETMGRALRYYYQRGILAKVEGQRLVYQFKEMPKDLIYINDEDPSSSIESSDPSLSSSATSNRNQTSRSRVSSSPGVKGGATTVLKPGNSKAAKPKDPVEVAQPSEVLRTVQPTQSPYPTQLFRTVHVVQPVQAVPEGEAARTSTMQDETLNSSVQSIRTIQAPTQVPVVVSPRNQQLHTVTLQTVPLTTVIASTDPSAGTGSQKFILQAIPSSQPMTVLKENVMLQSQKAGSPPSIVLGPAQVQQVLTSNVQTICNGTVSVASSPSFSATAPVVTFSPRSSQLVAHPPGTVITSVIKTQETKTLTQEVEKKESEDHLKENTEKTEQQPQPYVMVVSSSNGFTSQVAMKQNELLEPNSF
Outline: as §1

EHF = biological target: T5, EHF (Homo sapiens, UniProt Q9NZC4 1-300)
T5 sequence: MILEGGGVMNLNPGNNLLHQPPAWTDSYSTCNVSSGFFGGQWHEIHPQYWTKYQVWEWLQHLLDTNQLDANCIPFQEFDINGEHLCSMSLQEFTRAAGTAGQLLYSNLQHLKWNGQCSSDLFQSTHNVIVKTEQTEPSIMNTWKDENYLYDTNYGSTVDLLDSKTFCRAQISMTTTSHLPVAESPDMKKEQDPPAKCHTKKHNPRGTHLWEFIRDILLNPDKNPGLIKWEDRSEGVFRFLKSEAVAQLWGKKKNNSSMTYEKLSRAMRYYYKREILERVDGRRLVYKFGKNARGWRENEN
Outline: as §1

SPI1 = SPI1 (Homo sapiens, UniProt P17947 1-270)
Outline: as §1

SPIB = SPIB (Homo sapiens, UniProt Q01892 1-262)
Chain of SPIB (Q01892 whole entry): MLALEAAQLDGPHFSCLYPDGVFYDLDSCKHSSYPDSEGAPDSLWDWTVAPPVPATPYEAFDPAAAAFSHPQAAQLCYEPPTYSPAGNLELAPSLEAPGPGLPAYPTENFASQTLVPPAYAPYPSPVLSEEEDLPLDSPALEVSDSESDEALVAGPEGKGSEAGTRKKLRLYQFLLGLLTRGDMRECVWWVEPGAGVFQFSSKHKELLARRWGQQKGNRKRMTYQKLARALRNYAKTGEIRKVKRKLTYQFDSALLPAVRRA
Outline: as §1

ELK3 = biological target: T6, ELK3 (Homo sapiens, UniProt P41970 1-407)
T6 sequence: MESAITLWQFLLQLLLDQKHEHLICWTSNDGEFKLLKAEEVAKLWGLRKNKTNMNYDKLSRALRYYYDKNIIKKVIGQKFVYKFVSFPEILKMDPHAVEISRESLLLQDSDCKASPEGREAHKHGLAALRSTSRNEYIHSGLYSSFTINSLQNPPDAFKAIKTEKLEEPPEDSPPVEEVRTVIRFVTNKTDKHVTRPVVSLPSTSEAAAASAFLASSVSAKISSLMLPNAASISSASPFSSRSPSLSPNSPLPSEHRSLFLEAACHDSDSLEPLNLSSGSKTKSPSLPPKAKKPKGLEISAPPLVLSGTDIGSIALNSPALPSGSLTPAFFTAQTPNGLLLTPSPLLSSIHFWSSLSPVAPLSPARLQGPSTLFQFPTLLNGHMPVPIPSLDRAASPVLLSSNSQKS
Outline: as §1

With ATCTTC the binding signal (FLI1) was 1.68 fold enrichment (6-mer frequency, TF over GST control), the binding signal (ELK1) was 1.52 fold enrichment (6-mer frequency, TF over GST control) and the binding signal (GABPA) was 1.48 fold enrichment (6-mer frequency, TF over GST control). The binding signal (ERG) was 1.51 fold enrichment (6-mer frequency, TF over GST control), the binding signal (ELF1) was 1.64 fold enrichment (6-mer frequency, TF over GST control) and the binding signal (EHF) was 1.46 fold enrichment (6-mer frequency, TF over GST control). For the same sequence, the binding signal (SPI1) was 1.52 fold enrichment (6-mer frequency, TF over GST control), the binding signal (SPIB) was 1.6 fold enrichment (6-mer frequency, TF over GST control) and the binding signal (ELK3) was 1.59 fold enrichment (6-mer frequency, TF over GST control).
